PubChem BioAssay (Tox21)
Results filed as inconclusive are left out. Activity calls are given as the source filed them. Unless noted, calls come from the whole dose curve; as a rule, active = well fitted curve in the direction sought with a large enough effect in the repeat runs; inconclusive = weak or mixed curves; inactive = no such curve, though single readings can be large; an effect the other way counts as inactive or inconclusive.

Tests used:
[1] = qHTS RealTime-Glo MT Cell Viability Assay in HEK293 cells - 24 hour (AID 1224886); note: top concentration of the series differs between compounds; nearly all actives have a fitted effect of over 50% in size
Summary of the method: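 Luminescence generated by NanoLuc from substrate produced by living HEK293 cells served as the viability signal. Each value reflects the reading at its stated time point during continuous 40 h compound exposure at 37 C.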

[2] = qHTS RealTime-Glo MT Cell Viability Assay in HEK293 cells - 8 hour (AID 1224887); note: top concentration of the series differs between compounds; nearly all actives have a fitted effect of over 50% in size
Summary of the method: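 HEK293 cells mixed with RealTime-Glo reagents (NanoLuc plus cell-permeant prosubstrate) at 600 cells/well, preincubated 5 h at 37 C/5% CO2, then given 23 nL compound in DMSO. Nonlytic luminescence from viable cells was read at 0, 8, 16, 24, 32 and 40 h.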

[3] = A CellTox Green Cytotoxicity Assay to monitor cytotoxicity in HEK293 cells - 16 hour (AID 1224888); note: nearly all actives have a fitted effect of over 35% in size
Summary of the method: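 HEK293 cells premixed with CellTox Green dye were seeded at 600 cells/well and left 5 h at 37 C/5% CO2 before pin transfer of 23 nL compound in DMSO. Fluorescence from dye bound to dead-cell DNA was read during 40 h treatment.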

[4] = qHTS RealTime-Glo MT Cell Viability Assay in HepG2 cells - 0 hour (AID 1224889); note: nearly all actives have a fitted effect of over 50% in size
Summary of the method: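 Tox21 10K library screened in qHTS format on HepG2 cells carrying RealTime-Glo reagents. Compounds were added after a 5 h preincubation, and the luminescent signal from continuous culture was measured repeatedly during 40 h treatment.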

[5] = A CellTox Green Cytotoxicity Assay to monitor cytotoxicity in HepG2 cells - 8 hour (AID 1224890); note: nearly all actives have a fitted effect of over 45% in size; note: potency is the fitted concentration of half-maximal effect
Summary of the method: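 HepG2 cells were seeded together with the CellTox Green dye at 600 cells/well, left 5 h at 37 C/5% CO2, then given compounds in DMSO. Fluorescence from dye bound to dead-cell DNA was read repeatedly over 40 h of treatment at 37 C.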

[6] = qHTS assay to identify small molecule antagonists of the estrogen receptor alpha (ER-alpha) signaling pathway using the BG1 cell line in the presence of 0.1 nM 17-beta-estradiol - cell viability counter screen (AID 1259241); note: nearly all actives have a fitted effect of over 40% in size
Summary of the method: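 In this screen, hormone-deprived VM7Luc4E2 cells were seeded at 4,000 per well, dosed with compound and 0.1 nM estradiol final, and incubated 22 hr at 37C and 5% CO2; fluorogenic live-cell protease signal reported viability.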

[7] = qHTS assay to identify small molecule antagonists of the androgen receptor (AR) signaling pathway using the MDA cell line in the presence of 0.5 nM R1881 - cell viability counter screen (AID 1259242); note: nearly all actives have a fitted effect of over 45% in size
Summary of the method: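 MDA-kb2 cells (human breast carcinoma, stably carrying MMTV-luciferase reporter) were exposed to compounds with 0.5 nM R1881 (final) for 16 hr at 37C, 0% CO2; viability then read as live-cell protease fluorescence (CellTiter-Fluor, 30 min) in the same wells.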

[8] = qHTS assay to identify small molecule phospholipidosis (PLD) inducers (AID 1259344; active = well fitted curve in the direction sought with a large enough effect; an effect the other way counts as inactive or inconclusive)
Summary of the method: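 HepG2 cells, 900/well, treated with compound plus LipidTOX Red for 24 h at 37 C; amiodarone positive and DMSO negative controls. Fixed with paraformaldehyde/Hoechst, then high-content imaging scored LipidTOX pit count and integrated intensity per well and per cell.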

[9] = qHTS assay to identify small molecule HDAC inhibitors (AID 1259364); note: top concentration of the series differs between compounds; nearly all actives have a fitted effect of over 45% in size
Summary of the method: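 Wild-type HCT-116 cells were plated overnight, exposed to compounds for 2 h at 37 °C, then given HDAC-Glo class I/II luminogenic reagent for 30 min at room temperature before luminescence was read.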

[10] = qHTS assay to identify small molecule HDAC inhibitors - cell viability counter screen (AID 1259365); note: series mostly up to about 92 µM; nearly all actives have a fitted effect of over 50% in size
Summary of the method: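 Measured quantity is CellTiter-Glo luminescence from wild-type HCT-116 cells after compound incubation of 2hr at 37C, 5% CO2; reagent developed 30min at room temperature.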

[11] = qHTS assay to identify small molecule antagonists of the sonic hedgehog signaling (Shh) pathway - cell viability counter screen (AID 1259367); note: nearly all actives have a fitted effect of over 55% in size
Summary of the method: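 NIH/3T3-derived Gli1-Luc reporter cells, 2,000/well, plated 4 hr before compound addition, then stimulated with conditioned medium for 24 hr at 37C. Viability measured in the same wells by CellTiter-Fluor fluorescence, reagent added at 23 hr for 1 hr.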

[12] = qHTS assay to identify small molecule agonists of the sonic hedgehog signaling (Shh) pathway (AID 1259368; calls by dose curve; note: series mostly up to about 92 µM; nearly all actives have a fitted effect of over 15% in size)
Summary of the method: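 NIH/3T3-derived 3T3Gli1-Luc cells carrying a stably integrated Gli1 response element–firefly luciferase reporter were plated, left 4 hr at 37 C, then given compounds in DMSO for 24 hr. Luminescence was read 30 min after adding luciferase reagent.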

[13] = target: Estrogen receptor beta (Homo sapiens) (UniProt Q92731); test: qHTS assay to identify small molecule agonists of the estrogen receptor beta (ER-beta) signaling pathway (AID 1259377; active = well fitted activation curve with a large enough effect in the signal ratio in the repeat runs, not every such curve was filed as active; the % refers to the signal ratio)
Summary of the method: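 Reporter cells (HEK293T, ER-beta-UAS-bla) receive compounds or DMSO after a 6 hr pre-incubation. They then incubate 16 hr at 37C/5% CO2, and fluorescence from LiveBLAzer B/G substrate is measured after 2 hours at room temperature.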

[14] = target: Estrogen receptor beta (Homo sapiens) (UniProt Q92731); test: qHTS assay to identify small molecule antagonists of the estrogen receptor beta (ER-beta) signaling pathway (AID 1259378; active = well fitted inhibition curve with a large enough effect in the signal ratio in the repeat runs, not every such curve was filed as active; the % refers to the signal ratio)
Summary of the method: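 ER-beta-UAS-bla HEK293T cells in 2% charcoal-stripped FBS medium treated with compound plus 1nM final 17-beta-estradiol for 16 hr at 37C. Beta-lactamase reporter read by FRET substrate fluorescence after 2 hours at room temperature.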

[15] = qHTS assay to identify small molecule agonists of the androgen receptor (AR) signaling pathway in the presence of an antagonist - cell viability counter screen (AID 1259379); note: series mostly up to about 92 µM; nearly all actives have a fitted effect of over 25% in size
Summary of the method: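 MDA-kb2 human breast carcinoma cells (stable MMTV-luciferase, AR/GR responsive) were seeded 3,000 cells/well, pre-incubated 5 hr at 37C without CO2, then given 3.0uM nilutamide and compounds at 15 concentrations for 16 hr. Viability was read by CellTiter-Fluor fluorescence.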

[16] = qHTS assay to identify small molecule agonists of the estrogen receptor beta (ER-beta) signaling pathway - cell viability counter screen (AID 1259380); note: nearly all actives have a fitted effect of over 30% in size
Summary of the method: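 ER-beta-UAS-bla HEK293T cells in medium with 2% charcoal-stripped FBS were preincubated 6 hr at 37C, dosed with compound in DMSO for 16 hr, then after the bla read, CellTiter-Glo was added for 30 min at room temperature; luminescence recorded.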

[17] = qHTS assay to identify small molecule agonists of the sonic hedgehog signaling (Shh) pathway - cell viability counter screen (AID 1259366); note: nearly all actives have a fitted effect of over 50% in size
Summary of the method: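 In quantitative high-throughput format, 3T3 Gli1-Luc cells were exposed to compounds for 24hr and multiplexed for viability using CellTiter-Fluor, incubated 1hr at 37C before the fluorescence read.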

[18] = qHTS assay to identify small molecule antagonists of the sonic hedgehog signaling (Shh) pathway (AID 1259369; calls by dose curve; note: nearly all actives have a fitted effect of over 45% in size)
Summary of the method: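 NIH/3T3-derived 3T3Gli1-Luc cells with stably integrated Gli1-Luc reporter were preincubated 4hr at 37 C, then given compounds in DMSO plus Shh conditioned medium and incubated 24hr. Firefly luciferase luminescence read after 30min reagent at room temperature.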

[19] = target: Estrogen receptor (Homo sapiens) (UniProt P03372); test: qHTS assay to identify small molecule antagonists of the estrogen receptor alpha (ER-alpha) signaling pathway using the BG1 cell line in the presence of 0.1 nM 17-beta-estradiol (AID 1259244); note: nearly all actives have a fitted effect of over 50% in size
Summary of the method: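 VM7Luc4E2 cells (endogenous full-length ER-alpha, stable 4xERE-luciferase) were grown 5 days in phenol red-free medium with charcoal-stripped FBS, then exposed 22 h at 37C to compounds plus 0.1 nM (final) 17beta-estradiol; ONE-Glo luminescence read-out.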

[20] = target: Androgen receptor (Homo sapiens) (UniProt P10275); test: qHTS assay to identify small molecule antagonists of the androgen receptor (AR) signaling pathway using the MDA cell line in the presence of 0.5 nM R1881 (AID 1259243); note: nearly all actives have a fitted effect of over 50% in size
Summary of the method: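 MDA-kb2 human breast carcinoma cells carrying an MMTV-luciferase reporter (AR- and GR-responsive) were plated, rested 5 hr at 37C, dosed with compounds, then stimulated with 0.5 nM R1881 (final) for 16 hr; luminescence was read after ONE-Glo.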

Measured: Potency

Estrogen receptor (Homo sapiens), sequence (P03372 whole entry, looked up): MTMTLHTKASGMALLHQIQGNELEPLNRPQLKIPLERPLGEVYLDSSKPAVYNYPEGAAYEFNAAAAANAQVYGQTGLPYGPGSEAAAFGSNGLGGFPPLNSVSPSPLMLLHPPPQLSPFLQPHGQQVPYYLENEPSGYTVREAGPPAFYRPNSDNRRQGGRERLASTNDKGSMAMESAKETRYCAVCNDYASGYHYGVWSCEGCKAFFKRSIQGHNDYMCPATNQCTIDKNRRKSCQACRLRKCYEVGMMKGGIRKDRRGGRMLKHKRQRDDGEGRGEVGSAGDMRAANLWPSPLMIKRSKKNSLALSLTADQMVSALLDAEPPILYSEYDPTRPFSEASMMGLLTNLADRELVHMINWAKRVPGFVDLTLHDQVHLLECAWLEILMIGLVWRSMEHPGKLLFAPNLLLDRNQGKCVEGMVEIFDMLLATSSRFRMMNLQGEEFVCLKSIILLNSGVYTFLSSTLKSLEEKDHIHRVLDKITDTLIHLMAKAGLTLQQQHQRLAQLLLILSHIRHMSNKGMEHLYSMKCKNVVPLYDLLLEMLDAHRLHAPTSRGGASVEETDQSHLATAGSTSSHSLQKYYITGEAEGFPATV
Estrogen receptor beta (Homo sapiens), sequence (Q92731 whole entry, looked up): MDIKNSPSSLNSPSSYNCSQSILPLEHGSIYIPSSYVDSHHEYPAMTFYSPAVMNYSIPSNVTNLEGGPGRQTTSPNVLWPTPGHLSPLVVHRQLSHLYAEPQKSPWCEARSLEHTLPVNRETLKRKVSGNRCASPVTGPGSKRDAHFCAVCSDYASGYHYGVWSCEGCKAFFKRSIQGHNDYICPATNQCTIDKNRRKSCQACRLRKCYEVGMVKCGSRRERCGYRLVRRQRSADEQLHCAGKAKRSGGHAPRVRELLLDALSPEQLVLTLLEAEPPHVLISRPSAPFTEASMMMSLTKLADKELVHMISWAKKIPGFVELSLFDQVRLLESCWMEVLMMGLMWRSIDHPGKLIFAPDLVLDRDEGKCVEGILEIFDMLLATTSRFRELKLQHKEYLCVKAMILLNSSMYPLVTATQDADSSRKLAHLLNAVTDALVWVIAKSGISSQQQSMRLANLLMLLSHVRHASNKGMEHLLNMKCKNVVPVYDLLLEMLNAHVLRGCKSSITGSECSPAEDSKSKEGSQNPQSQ
Androgen receptor (Homo sapiens), sequence (P10275 whole entry, looked up): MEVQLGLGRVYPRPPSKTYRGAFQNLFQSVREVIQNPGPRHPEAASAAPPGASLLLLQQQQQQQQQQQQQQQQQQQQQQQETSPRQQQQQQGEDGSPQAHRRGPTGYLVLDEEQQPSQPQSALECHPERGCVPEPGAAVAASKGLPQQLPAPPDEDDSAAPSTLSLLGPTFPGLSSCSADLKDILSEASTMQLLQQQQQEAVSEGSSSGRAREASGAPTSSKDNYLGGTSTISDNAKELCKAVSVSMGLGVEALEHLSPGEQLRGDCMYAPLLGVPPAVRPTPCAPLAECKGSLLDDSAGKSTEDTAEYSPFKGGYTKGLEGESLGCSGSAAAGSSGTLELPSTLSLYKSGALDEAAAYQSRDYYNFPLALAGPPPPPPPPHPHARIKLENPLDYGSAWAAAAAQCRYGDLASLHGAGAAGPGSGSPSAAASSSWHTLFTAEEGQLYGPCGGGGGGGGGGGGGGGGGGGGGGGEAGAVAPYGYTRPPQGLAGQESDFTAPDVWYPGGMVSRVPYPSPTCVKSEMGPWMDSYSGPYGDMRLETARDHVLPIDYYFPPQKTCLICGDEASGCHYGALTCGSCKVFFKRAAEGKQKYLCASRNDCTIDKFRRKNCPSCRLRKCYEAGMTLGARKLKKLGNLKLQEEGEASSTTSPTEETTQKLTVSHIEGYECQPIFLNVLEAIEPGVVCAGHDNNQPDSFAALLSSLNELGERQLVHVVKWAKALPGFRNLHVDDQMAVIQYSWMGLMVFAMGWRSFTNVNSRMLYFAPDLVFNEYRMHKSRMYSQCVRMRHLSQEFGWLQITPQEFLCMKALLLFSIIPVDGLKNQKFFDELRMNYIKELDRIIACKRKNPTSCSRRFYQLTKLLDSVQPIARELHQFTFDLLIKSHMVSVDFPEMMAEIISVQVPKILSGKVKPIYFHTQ

O=c1cc(O)c(Cl)c[nH]1
inactive: [1] | [2] | [3] | [4] | [5] | [6] | [7] | [8] | [9] | [10] | [11] | [12] | [13] | [14] | [15] | [16]

CCCCC(CC)C(=O)OC(C)C (stereo not given)
inactive: [1] | [2] | [3] | [4] | [5] | [6] | [7] | [9] | [10] | [17] | [11] | [12] | [18] | [15] | [16]

O=C(COCCOCCOCC(=O)Nc1c(I)cc(I)c(C(=O)O)c1I)Nc1c(I)cc(I)c(C(=O)O)c1I
inactive: [1] | [2] | [3] | [4] | [5] | [6] | [7] | [8] | [9] | [10] | [17] | [11] | [12] | [13] | [14] | [15] | [16]

CCCOC(=O)CCCCC(=O)OCCC
inactive: [1] | [2] | [3] | [4] | [5] | [6] | [7] | [9] | [10] | [17] | [11] | [12] | [18] | [13] | [14] | [15] | [16]

O=C(Oc1ccccc1C(=O)O)c1ccccc1O
inactive: [1] | [2] | [3] | [4] | [5] | [6] | [7] | [8] | [9] | [10] | [17] | [11] | [12] | [15] | [16]

Cc1nc2ccccc2c(=O)o1
inactive: [1] | [2] | [3] | [4] | [5] | [6] | [7] | [19] | [10] | [17] | [11] | [12] | [18] | [13] | [14] | [15] | [16]

C1=C\CC/C=C\CC/1
inactive: [1] | [2] | [3] | [4] | [5] | [6] | [7] | [19] | [10] | [17] | [11] | [12] | [18] | [15] | [16]

Cc1cc(C)cc([N+](=O)[O-])c1
inactive: [1] | [2] | [3] | [4] | [5] | [6] | [7] | [9] | [10] | [17] | [11] | [12] | [18] | [15] | [16]

CO/N=C(/C(=O)N[C@@H]1C(=O)N2C(C(=O)O)=C(Cn3nnc(C)n3)CS[C@H]12)c1csc(N)n1
inactive: [1] | [2] | [3] | [4] | [5] | [6] | [7] | [8] | [9] | [10] | [11] | [12] | [18] | [13] | [15] | [16]

CCCC(C)CC (stereo not given)
inactive: [1] | [2] | [3] | [4] | [5] | [6] | [7] | [9] | [10] | [17] | [11] | [18] | [13] | [15] | [16]

C=C(C)C(=O)OC
inactive: [1] | [2] | [3] | [4] | [5] | [6] | [7] | [9] | [10] | [17] | [11] | [18] | [15]

CCCCCCCCCOCC1CO1 (stereo not given)
inactive: [1] | [2] | [3] | [4] | [5] | [7] | [9] | [10] | [17] | [11] | [12] | [18] | [13] | [14] | [15]

CCCCCCCCOC(C)=O
inactive: [1] | [2] | [3] | [4] | [5] | [7] | [19] | [9] | [10] | [17] | [11] | [12] | [15]

CCCCCCCCCCCCCCCC(=O)NCCO
active: [5] 6.01 µM
inactive: [1] | [2] | [3] | [4] | [7] | [8] | [9] | [10] | [17] | [11] | [12] | [15] | [16]

CC1(N)CCC(C(C)(C)N)CC1 (stereo not given)
inactive: [1] | [2] | [3] | [4] | [5] | [6] | [7] | [9] | [10] | [17] | [11] | [13] | [15] | [16]

Cn1c(=O)c2c(ncn2CC2OCCO2)n(C)c1=O
inactive: [1] | [2] | [3] | [4] | [5] | [7] | [20] | [8] | [9] | [10] | [17] | [11] | [12] | [18] | [13] | [14] | [15] | [16]
